# Measurements from the supplement of paper PMC3334620.
# In all, about 33,000 sequences were measured (“E-score (-0.5 to 0.5)”: median about -0.035, highest 2% from about 0.35 on). The full list was thinned out, with the highest values kept by preference.
# Target: T1, Pdr3 (UniProt P33200)
# T1 sequence: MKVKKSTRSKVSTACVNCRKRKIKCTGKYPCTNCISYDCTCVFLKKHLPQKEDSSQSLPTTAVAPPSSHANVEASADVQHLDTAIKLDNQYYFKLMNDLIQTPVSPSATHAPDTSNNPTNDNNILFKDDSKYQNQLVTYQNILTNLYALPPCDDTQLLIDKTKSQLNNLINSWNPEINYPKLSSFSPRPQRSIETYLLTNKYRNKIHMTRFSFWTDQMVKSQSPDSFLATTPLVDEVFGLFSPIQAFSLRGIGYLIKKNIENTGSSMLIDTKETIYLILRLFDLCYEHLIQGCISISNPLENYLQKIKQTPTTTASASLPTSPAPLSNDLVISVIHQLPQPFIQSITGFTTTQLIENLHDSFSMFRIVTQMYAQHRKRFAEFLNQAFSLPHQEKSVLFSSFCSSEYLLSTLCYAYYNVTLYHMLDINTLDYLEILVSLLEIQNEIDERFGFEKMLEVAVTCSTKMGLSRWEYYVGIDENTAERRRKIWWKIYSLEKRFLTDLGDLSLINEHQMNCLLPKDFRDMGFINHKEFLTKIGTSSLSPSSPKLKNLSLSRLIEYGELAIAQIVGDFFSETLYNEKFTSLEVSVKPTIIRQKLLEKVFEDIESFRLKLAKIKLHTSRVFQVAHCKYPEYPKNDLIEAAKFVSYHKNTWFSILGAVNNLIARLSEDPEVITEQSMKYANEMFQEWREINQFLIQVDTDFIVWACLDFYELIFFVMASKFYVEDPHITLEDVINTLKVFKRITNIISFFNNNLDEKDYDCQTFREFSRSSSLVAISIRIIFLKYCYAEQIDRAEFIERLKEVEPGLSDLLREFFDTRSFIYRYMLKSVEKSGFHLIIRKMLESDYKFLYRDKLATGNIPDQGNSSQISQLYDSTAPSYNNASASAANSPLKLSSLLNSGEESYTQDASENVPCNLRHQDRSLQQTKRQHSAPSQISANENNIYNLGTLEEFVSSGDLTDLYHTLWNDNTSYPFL
# Assay: PBM E-score (8-mer binding enrichment) (E-score (-0.5 to 0.5)); higher = stronger / more preferred TF binding
# Conditions: protein concentration: 200 nM; construct: GST-full length
# Procedure: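 Universal 'all 10-mer' protein binding microarrays (Agilent AMADID 015681) probed with GST-tagged S. cerevisiae TFs (full-length or DBD) made by in vitro transcription/translation (PURExpress), about 100-200 nM. Bound TF was detected with fluorescent anti-GST. Each ungapped 8-mer (which stands for itself and its reverse complement) is scored by the PBM enrichment score (E-score), a modified Wilcoxon-Mann-Whitney statistic from -0.5 to +0.5, computed with the Universal PBM Analysis Suite. Scale: above 0.35 generally sequence-specific binding.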
row,Sequence,PBM E-score
1,GTCTGACA,0.159
2,AAGCGCGT,-0.113
3,CCGGCGGA,0.449
4,CGTTCCCC,0.146
5,CCGGACCG,0.378
6,AATACCCC,0.188
7,CGGATATC,0.391
8,AGGAAATC,0.0849
9,AGGATAAC,-0.212
10,TACCGATA,0.0617
11,GAACCCCA,0.211
12,CTTCCGGC,0.398
13,CGCCGACG,0.0962
14,AATTCGGA,0.365
15,CACCCGCG,0.42
16,ATGTCGAC,0.0706
17,ATGCGCTG,-0.0256
18,TAAACCAA,-0.263
19,GCCGTGGA,0.258
20,ACCCGTGA,0.0325
21,CAGCCGGC,0.324
22,CAGGCACA,-0.171
23,GTCCGGAC,0.481
24,GCCTCGGA,0.308
25,ACCGCGCA,0.0742

row,Sequence,PBM E-score
1,AGCATACC,-0.0406
2,ACGGAACA,0.477
3,ATCGTTAA,0.00324
4,ACCTCCTA,-0.192
5,CCAACCGC,0.146
6,CTGAGGAC,-0.0292
7,CAGGGCTA,-0.258
8,AACCCGGA,0.384
9,CCGTCCCC,0.166
10,CCCGGACG,0.223
11,CACCCGAG,0.204
12,CCGGGGAG,0.332
13,AGTGATCA,-0.0706
14,GCAGAATA,-0.0373
15,ACCTCGGG,0.158
16,CTGAATGC,-0.0711
17,AATTAGCA,0.103
18,ATAGCGTC,-0.153
19,AACGGGAA,0.354
20,ATCGGACA,0.221
21,CAGCATGG,-0.00655
22,AATCCGTA,0.165
23,TGTGATAA,-0.121
24,AACTGATA,0.0335
25,CTGGAACA,0.117

row,Sequence,PBM E-score
1,GGGTTGAC,0.0502
2,CTAGAAGC,-0.166
3,ATCGGAAT,0.43
4,ATCTAGAG,-0.177
5,AACGGATC,0.367
6,GTGCGGCA,0.0901
7,GTCTCCAC,-0.208
8,ACGGAATC,0.465
9,ATCAGCGG,0.364
10,GACGGACA,0.335
11,AAGAGATA,-0.206
12,CCTCCAGG,-0.269
13,AAGCATCT,-0.243
14,GATTCGGA,0.29
15,AAGGAATG,0.126
16,ATGTCCGA,0.207
17,CCCCCGAG,-0.0658
18,GGTCCGTA,0.293
19,CATTCCGG,0.451
20,CTCTCGAA,-0.197
21,CAACCGCG,0.369
22,CGTCGGAG,0.178
23,AACTCGAC,0.0587
24,GCCGGAAC,0.476
25,GCGTACGA,-0.0757

row,Sequence,PBM E-score
1,CTACCGAA,-0.0817
2,GTAGCGTA,-0.0161
3,ACATTCCA,-0.0365
4,CAGTCTGC,-0.173
5,ACCGCGGG,0.472
6,ATGCGCGC,0.275
7,CATCCGCA,0.237
8,CGTGCGGA,0.177
9,CGGATCGC,0.279
10,AGGGGCAC,-0.293
11,CCCGCCAC,0.254
12,GGTGCGCA,0.191
13,CAGGGATA,-0.193
14,AATTCGGC,0.173
15,ATGCCGGA,0.405
16,AAGTGCTC,-0.107
17,AGCTGCTG,-0.0512
18,ACCGGGAT,0.357
19,CCATTCCG,0.425
20,AGCTGTCC,-0.116
21,AGCGGATG,0.191
22,CGGACCCC,0.198
23,CCGGGGCA,0.235
24,ACCGGATG,0.249
25,CTCCGGCA,0.34

row,Sequence,PBM E-score
1,GCCCGGTA,0.102
2,GGTCCGAA,0.319
3,AAGAGTTC,-0.178
4,ACGACACC,0.0551
5,GGGGGAAC,-0.165
6,AACGGTAT,-0.0131
7,AAGCAGCG,0.017
8,ACGGAATG,0.432
9,AGGAATTC,-0.00951
10,AAAGTTGA,-0.0975
11,AGATCGGC,0.134
12,GCAGCTCC,0.144
13,AAATTCAT,-0.0189
14,CGGAAAGA,0.428
15,ACGGATAA,0.375
16,TCGAGAAA,-0.197
17,CGTACGGA,0.281
18,GACCGGGC,0.0834
19,AAGGATCA,-0.14
20,TGAGTCCA,-0.18
21,ATCTCCGC,0.292
22,GAAACGGC,0.202
23,AGAGTAAC,0.0157
24,CTACTCCA,-0.162
25,CGCTTCCC,0.0936

row,Sequence,PBM E-score
1,AGGATCCG,0.301
2,AGGATCAC,-0.231
3,ACCACGGG,0.205
4,CACTCCGG,0.351
5,TCTCGGCA,0.217
6,GATCCGGA,0.437
7,CTATGGCC,-0.124
8,AGAAGGTA,-0.0743
9,AATGCCGG,0.308
10,TATCCGAA,0.307
11,TCAATAGA,-0.262
12,ACGGAACC,0.487
13,GACCCGCA,0.0817
14,AAAACTTC,-0.029
15,TTATGGAA,0.0348
16,CCGGAAAA,0.44
17,TCCACGAA,-0.0449
18,AATCCGCA,0.246
19,ATTCCTGG,0.0168
20,GTTCCAAA,-0.00321
21,CTCGCGAG,0.192
22,CCGGGGGC,0.235
23,CCGATCCA,0.155
24,AAGCGAAA,-0.0467
25,CGTGGAAA,0.243

row,Sequence,PBM E-score
1,AGGCGGCG,0.0493
2,GAACTAGC,-0.00564
3,TAAGCGTA,-0.311
4,GGTCGACC,0.38
5,GGGGTCAA,-0.0321
6,CCGTTCCG,0.477
7,CCGGAGTC,0.384
8,ACCCGGTC,0.199
9,ATCTCCTA,-0.245
10,AAGGGGAG,-0.118
11,CATCCGCC,0.345
12,TACTCGGA,0.336
13,GGGGAACC,-0.157
14,AATCCAGA,0.127
15,ACGGTTAT,-0.0715
16,CGGATACA,0.364
17,AGAGGAAC,-0.066
18,CGAACCGA,0.15
19,CGGAAATC,0.407
20,ATCACCCA,-0.0491
21,ACCGCGAT,0.177
22,AAGGAAGG,-0.205
23,CCTCGGAC,0.282
24,GCGGACCC,0.336
